Measured values: the supplement of paper PMC6555819

How the values were obtained:
Test in all cases: PBM binding z-score (relative to random genomic background probes); higher = stronger binding; sequences stand for … in GC…GCGATTGACAGCGTAGAATGAAGG
[1] = tested on: RARb homodimer (NR concentration 270 nM)
In short: (§1)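 The probes on custom Agilent 4×180K protein-binding microarrays were double-stranded, with 34-nt variable regions bearing direct-repeat seeds, single-nucleotide variants, half-site ablations and random human genomic background sequences. Incubation lasted 1 h with ligand-free nuclear receptor dimers in PBS pH 7.4, 2% milk, 0.02% Triton X-100, 1 mM DTT, 0.2 mg/mL BSA and 0.4 mg/ml salmon testes DNA. Antibodies against each partner (one per run) detected bound dimers, and fluorescence scans were regression-normalized. Binding z-scores take the random background probes as reference.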

[2] = tested on: RARg:RXRa (NR concentration 270 nM, RXRa partner concentration 90 nM)
In short: as §1

[3] = tested on: RARg homodimer (NR concentration 270 nM)
In short: as §1

[4] = tested on: RXRa DBDmut IVT, anti-RXR (DBD mutation: RXRa K156A/R161A, NR concentration 90 nM)
In short: as §1

[5] = tested on: RXRa homodimer (NR concentration 180 nM)
In short: as §1

[6] = tested on: THRa:RXRa (NR concentration 90 nM, RXRa partner concentration 90 nM)
In short: as §1

[7] = tested on: THRa homodimer (NR concentration 90 nM)
In short: as §1

[8] = tested on: VDR homodimer (NR concentration 270 nM)
In short: as §1

Sequence | PBM binding z-score [1] | PBM binding z-score [2] | PBM binding z-score [3] | PBM binding z-score [4] | PBM binding z-score [5] | PBM binding z-score [6] | PBM binding z-score [7] | PBM binding z-score [8]
GGAACGAGGGCTAAGTTGATAGCATCTGTCGACG | -0.586 | -0.0723 | 0.11 | 0.186 | -0.114 | -0.638 | -0.828 | -0.365
ACAGACAGGTGAGTGAAGGTAACACAGCTGGACG | 0.48 | 0.416 | 0.789 | -0.436 | 0.647 | 1.87 | -0.183 | -0.21
ATCTCTAGGTAAAGCTAGTTCAGTGAATGCAAAT | 0.208 | 0.0635 | 0.23 | -0.0872 | 0.134 | 1.15 | 0.00789 | 0.525
AGAACGAGGGCACGCTGAGTTGACAGCAGAGTAG | 1.43 | 2.35 | 2.33 | 1.6 | 1.73 | 2.16 | -0.174 | 1.79
CCTTACGGGTCAAGTTTATAGCACGGGTGGTACG | 3.32 | 5.13 | 4.78 | 2.07 | 5.03 | 2.56 | 0.164 | 3.09
TCTAATAGTTGATTAGGGCAACCGAAACAGCGGA | 0.599 | 0.338 | 0.66 | 0.755 | 0.708 | 0.551 | -0.0484 | -0.0344
AGTCAACGTTCACTAGGTAACGTAAGATTCAGCT | 0.0524 | 0.418 | 0.444 | 0.205 | 0.197 | 0.401 | 0.11 | -0.293
CCTACTGGGCCATCTGGTCATTGATATCAACGTT | 0.54 | 0.0182 | 0.419 | -0.267 | -0.224 | -0.171 | 0.0962 | -0.0886
TCATATAGGTAGAGGTGAAAGTCGAACGATATGA | 1.04 | 1.18 | 1.11 | 0.392 | 1.77 | 1.41 | -0.0362 | 0.0889
GCTCGGAGGGCAAGGTCAGAGCTTTGTCCGTAGA | 3.27 | 3.7 | 3.86 | 0.857 | 2.93 | 2.76 | 0.825 | 0.967
CCTAGTTGGTGAAGGTCACACACGCTATAGGTAC | 4.26 | 4.01 | 4.06 | 1.36 | 3.65 | 2.89 | 1.2 | 2.3
ATCTCTAGATAACAAGTTCAGTGAAAGAGAGGAC | 1.37 | 0.77 | 0.933 | 0.583 | 0.621 | 0.754 | 0.108 | 2.72
ATATGTAGGTTAAGTGTCATTCAGGTTGGTTCGC | 2.02 | 1.53 | 1.47 | 1.1 | 1.9 | 1.58 | 1.08 | 1.53
ACAGACAGGTGATGAACGTAACTCAGGCTATCAT | 0.0133 | 0.303 | 0.489 | 0.0589 | 0.363 | 0.000937 | -0.114 | -0.513
TCTTGTAGATCAAAGGTTAAGAGAGCCGAAGCCT | 1.45 | 1.84 | 0.766 | 0.28 | 3.32 | 1.18 | -0.582 | -0.415
ATACCAAGGTGATCGTGAGCTCGTTGATACTAAC | 0.153 | -0.0277 | 0.19 | -0.225 | 0.139 | 0.678 | 0.422 | -0.219
CGTCAAAGTTCAACTAAGGTAACGGAAAGCACGC | 4.39 | 5.99 | 6.88 | 4.63 | 5.09 | 5.24 | 1.9 | 3.47
ATACCAAGGTGATTGTGAGGTCGTTGATACTAAC | 2.03 | 2.19 | 1.08 | 1.27 | 1.59 | 3.66 | 2.94 | 3.33
TCTGCTAGGTCAACGCTGGTCAGCTAATCTGCTA | 3.46 | 4.21 | 5.26 | 0.991 | 2.33 | 3.52 | 0.43 | -0.576

Sequence | PBM binding z-score [1] | PBM binding z-score [2] | PBM binding z-score [3] | PBM binding z-score [4] | PBM binding z-score [5] | PBM binding z-score [6] | PBM binding z-score [7] | PBM binding z-score [8]
CCTACTGGGCCATTCAGATGTCATTGATCATATG | 0.108 | 0.278 | 0.389 | 0.148 | -0.34 | -0.291 | -0.95 | -0.52
ACTTACGGGTCAACGAGGTTTTAGCACGCGTATA | 3.37 | 5.26 | 4.9 | 2.16 | 5.5 | 3.46 | 0.678 | 1.84
CCTAGCAGGCCAGGGTAACTCAAGCATTTCGCTT | -0.537 | -0.456 | -0.357 | -0.541 | -0.455 | -0.054 | -0.445 | -0.329
TGAATGAGTTTATAAGATCAGGGAACGTTGCAAA | -0.48 | 0.181 | 0.344 | 3 | 0.0895 | 0.0488 | -0.207 | 2.37
AGTCAAAGTTCATCTCGGTAACGTAAGATATGCT | 3.93 | 5.53 | 6.02 | 4.57 | 4.35 | 2.58 | -0.318 | 4.92
CCTTACGGGTCACTGACAGGTTATCGCATTTGGA | 3.3 | 5.91 | 4.66 | 1.9 | 5.05 | 3.02 | 0.17 | 0.982
GATACAGTGTCAGCTAGAGGCCAGAGTATGGAAA | 1.01 | 2.09 | 0.824 | -0.492 | 0.242 | 0.131 | -0.254 | -0.198
CGAACTAGGTCATTTACAGGACAGTGAATAGTAA | 2.66 | 4.82 | 4.09 | 2.58 | 2.38 | 2.89 | 0.896 | 1.75
TCTTCTAGGTCAACGATGGTCAGCTAATCTGCTA | 3.76 | 4.37 | 5.58 | 1.9 | 3.09 | 3.55 | 2.17 | 0.674
AATGCAGGGTCATCGTAGGCCAGAGTACGCACAG | 3.56 | 5.5 | 4.83 | 3.37 | 6.16 | 4.6 | 0.92 | 3.45
CCTCGGAGGACAGAAGGTCCGAGCTGTCCGCTTT | -0.0245 | -0.392 | -0.0646 | 0.0399 | -1.02 | -0.359 | -0.311 | 0.0219
CATGCAGGGTCAGCTAGGCCAGAGTAGGGACGGC | 3.19 | 4.53 | 5.06 | 1.71 | 4.75 | 3 | 0.624 | 1.16
CGTCCAAGTTCAAGGTAACGTAACAGAAAGCAGC | 2.23 | 2.83 | 3.21 | 4.37 | 2.15 | 2.6 | 1.66 | 3.39
CCTACTGGGCCAAAGGTCATTGATTCCAATGCTC | 4.66 | 5.94 | 4.86 | 1.43 | 7.21 | 3.33 | 0.631 | 2.09
AGAATGAGGTAACCAAAGATCAGGGAAACGCTTG | -0.385 | 0.568 | 0.561 | -0.346 | 0.827 | 2.05 | 0.539 | -0.262
GCGTGTAGATCAAGGTTAAGAAAGACTAAGCTAA | 0.225 | 0.354 | 0.289 | -0.253 | 0.772 | 1.54 | -0.256 | -0.286
TCATATAGGTAAACAGGTGAAACTCCGTAAGTTA | 0.92 | 0.806 | 0.575 | 1.37 | 1.47 | 0.984 | 0.268 | 0.307
CTACCAAGGTGAACAAGGTCGTGGATTACTATTC | 2.22 | 2.24 | 1.63 | 0.592 | 2.7 | 3.64 | 2.18 | 1.27
ATTGAAAGGTCGAGGTGAGTATAGAGAAAGGGAA | 3.09 | 4.26 | 4.24 | 1.13 | 4.51 | 3.18 | 1.04 | 1.18

Sequence | PBM binding z-score [1] | PBM binding z-score [2] | PBM binding z-score [3] | PBM binding z-score [4] | PBM binding z-score [5] | PBM binding z-score [6] | PBM binding z-score [7] | PBM binding z-score [8]
CAAACTAGGTCAAGAGGTCAGAGTCCGCTTCCCG | 5.42 | 7.29 | 7.22 | 2.53 | 6.9 | 3.88 | 2.15 | 3.34
CCTACTGGGCCATCATGTCATTGATATCAACGTT | 0.671 | 0.216 | 0.415 | -0.152 | -0.104 | 0.045 | 0.122 | -0.253
TCGAGTAGGTTACGGGCATTCAGAATGGCGTCGA | 0.362 | 0.594 | 0.594 | -0.00223 | 0.855 | 0.116 | -0.913 | -0.716
CCAACTAGGTCAAGAGGTCAAAGTCCGCTTCCCG | 5.51 | 8.12 | 7.31 | 2.99 | 8.12 | 4.24 | 2.47 | 4.94
GATACAGGGTCAGCAAGAGGCCAGAGTATGGAAA | 3.45 | 6.61 | 4.76 | 1.16 | 4.52 | 3.21 | 0.361 | 0.548
AGAATGAGGTTATTAAGATCACGGAATTGCGGTC | 0.99 | 1.37 | 1.01 | 2.19 | 2.01 | 2.42 | 0.72 | 1.73
CGAACTAGGTCATCCAGGACGGTGAATACATTGA | 2.81 | 4.14 | 4.7 | 1.85 | 3.01 | 3.07 | 1.04 | 1.3
GCATATAGGTAATACAAGGTGAAAGTGCGATTGT | 0.903 | 0.659 | 0.584 | 0.39 | 0.992 | 4.13 | 1.19 | 0.133
CCTACTGGCCCAAAGGTCATTGATTCCAATGCTC | 4.89 | 4.89 | 4.36 | 1.06 | 5.05 | 3.3 | 0.916 | 2.14
TCTGCTAGGTCAACTATGGTCAGCTAATCTGCTA | 3.57 | 4.26 | 5.22 | 1.45 | 3.13 | 3.87 | 0.915 | 0.149
ATCTCTAGGTAACCAAGTTCATTGAATGCCGAAC | 2.07 | 1.42 | 1.35 | 2.39 | 1.29 | 2.2 | 1.25 | 5.53
CCAACTAGGTCAAGGTCAAAGTCGGTTTGTGCCA | 5.31 | 6.08 | 6.54 | 3.17 | 5.72 | 4.33 | 4.25 | 4.39
TAGCCTAGGTCGTTGGGCCAGTATAGTACGCATC | 0.513 | 0.529 | 0.698 | 0.311 | 0.61 | 0.621 | 0.0467 | 0.0773
CGAACCAGGGCATGAGTTGATAGCAAATGCCGAT | 0.207 | 0.644 | 0.753 | 0.293 | 0.492 | 0.518 | -0.382 | 0.429
AATACAGGGTCACTAGGCCTGAGTAGGTACGAAT | 3.04 | 4.82 | 4.35 | 2.53 | 5.28 | 3.13 | 0.975 | 1.81
CGTCCAAGTTCATAGGAGGTCAGTGAAGACAGAT | 4.1 | 4.63 | 5.14 | 4.98 | 3.69 | 4.73 | 1.52 | 6.53
CAAACTAGGTCAAGAGGTCAAAGCCCGCTTCCCG | 5.64 | 8.19 | 7.34 | 2.92 | 7.83 | 4.46 | 2.47 | 3.87
AGAATGAGGTTATTAAGAGCAGGGAATTGCGGTC | 1.16 | 1.1 | 0.698 | 2.01 | 1.48 | 2.14 | 0.798 | 1.21
TAGCCTAGGTCAGATCGGGCCATTATACGCTATA | 2.15 | 2.48 | 3.68 | -0.0922 | 1.36 | 4.25 | 0.543 | -0.154
